# Peg3 promoter – Peg3 promoter activity inhibition; 1.7% of 360,000 active; HeLa PEG-Prom luciferase reporter, luminescence, overnight; inhibition, % at 20 µM;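 active = inhibition of at least 50% at 20 µM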
# ABHD5-PLIN5 inh – blocks binding of human ABHD5 to perilipin-5. Q00G26+Q8WTS1. Split G. princeps luciferase complementation, luminescence, 4 h. inhibition, % at 4 µM. 0.78% of 360,000 active. AID 602281;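 active = inhibition above the mean inhibition across every tested compound plus 3 SD, cut at about 22% in these data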;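 also: 0% = DMSO only wells and the 100% control is not disclosed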
# CF NFkB inh – blocks PAF-induced NF-kB reporter in cystic fibrosis cells. inhibition, % at 5 µM. 0.86% of 360,000 active. KKLEB NF-kB-GFP reporter, GFP fluorescence overnight. AID 588850;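 active = at least 50% inhibition at 5 µM, scaled per plate between neutral and stimulator controls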;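 also: PAF is a Pseudomonas aeruginosa culture filtrate used as stimulus; plate controls were PAF-stimulated DMSO wells for no effect and unstimulated DMSO wells for full effect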
# HIF-2a block – HIF-2a inhibition. 786-0 RCC cells HIF-2a reporter, luciferase luminescence, overnight. inhibition, % at 18.8 µM. AID 624352. 0.72% of 360,000 active;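 active = inhibition of the luminescence signal of 40% or more relative to plate controls, in a single-dose primary screen at 18.75 µM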
# KKLEB tox – reduces viability of KKLEB cystic fibrosis airway cells; AID 602141; KKLEB CF airway cells viability, ATPlite luminescence, overnight; stronger effect = lower value; cells stimulated with P. aeruginosa culture filtrate; activity change (cytotoxicity), % at 5 µM; 0.36% of 360,000 active;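 active = corrected activity change at or below -50% at 5 µM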
# Mdm2-MdmX inh – inhibitors of human Mdm2/MdmX interaction. O15151+Q00987. SaOS-2 split-luciferase Mdm2/MdmX complementation, luminescence. inhibition, % at 8 µM. 3% of 330,000 active;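 active = inhibition of at least 50% at 8 µM in the primary screen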
# ABHD5 PLIN5 conf – confirmation of human ABHD5-PLIN5 interaction inhibitors; inhibition, % at 4 µM; 67% of 2,200 active; biochemical ABHD5-PLIN5 interaction, luminescence; shares compounds with ABHD5-PLIN5 inh; AID 651612; in the data active = inhibition above about 23%;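 also: 0% = DMSO vehicle wells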
# HNF4 split-luc – active in HNF4 split-luciferase counter-screen for ABHD5-PLIN5 inhibitors; 77% of 2,200 active; HNF4 dimerization, luminescence, biochemical; inhibition, % at 4 µM; AID 651674; shares compounds with ABHD5-PLIN5 inh;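 active = mean inhibition across replicate wells exceeding the computed hit threshold, cut at about 13% in these data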;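 also: light from luciferase halves that rejoin when HNF4 fusion proteins dimerize; 0% = DMSO only wells and the 100% control is not given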
# Target sequence (P41235 whole entry, looked up, the tested form may be a part): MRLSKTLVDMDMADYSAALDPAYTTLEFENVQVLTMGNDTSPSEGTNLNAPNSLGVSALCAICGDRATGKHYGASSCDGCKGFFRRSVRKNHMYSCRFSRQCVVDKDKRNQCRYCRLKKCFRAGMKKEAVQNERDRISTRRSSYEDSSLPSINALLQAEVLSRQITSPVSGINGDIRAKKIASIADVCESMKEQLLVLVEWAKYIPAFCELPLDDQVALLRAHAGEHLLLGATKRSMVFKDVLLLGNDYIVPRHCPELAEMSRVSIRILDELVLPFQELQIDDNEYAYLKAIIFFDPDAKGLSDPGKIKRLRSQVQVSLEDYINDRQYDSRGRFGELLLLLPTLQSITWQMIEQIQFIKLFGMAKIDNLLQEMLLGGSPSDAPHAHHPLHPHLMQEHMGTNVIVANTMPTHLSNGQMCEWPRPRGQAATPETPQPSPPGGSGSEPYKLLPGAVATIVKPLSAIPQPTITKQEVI
# * hit, by the source's call; · = not tested or not shown. The list is not random: actives were taken first. Their share in the collection is about 4.6%.
SMILES,Peg3 promoter,ABHD5-PLIN5 inh,CF NFkB inh,HIF-2a block,KKLEB tox,Mdm2-MdmX inh,ABHD5 PLIN5 conf,HNF4 split-luc
O=C(/C=C/c1ccc(O)c(O)c1)c1ccccc1O,-216.4,10.3,5.0,-244.6,-9.4,-73.9,·,·
O=C(/C=C/c1ccccc1)COC(=O)c1ccccc1,9.9,59.3*,-9.4,-5.7,7.8,·,80.3*,92.3*
CCOC(=O)c1cc2c(=O)n3ccccc3nc2n(C(C)C)c1=NC(=O)c1ccco1,-3.4,40.7*,-9.3,13.0,3.1,3.6,13.6,23.7*
CCOCCCn1c(=NC(=O)c2ccco2)c(C(=O)OCC)cc2c(=O)n3cccc(C)c3nc21,14.3,27.1*,7.2,12.4,-7.2,17.0,19.2,30.1*
O=C(O)c1cccc(-c2ccc3c(c2)OCO3)c1,-10.3,88.3*,-0.9,-6.4,9.2,-28.5,2.5,3.5
COc1cc2c(cc1OC)C(c1cccs1)N(C(=S)NC(C)C)CC2 (stereo not drawn),11.1,4.7,13.4,18.9,-3.2,24.9,·,·
CC(=O)Nc1ccc(NC(=O)c2cccc3ccccc23)cc1,1.7,5.5,7.7,0.7,-6.9,12.0,·,·
CCN(CC)c1ccc(NC(=O)c2ccccc2Br)cc1S(=O)(=O)Nc1ccccc1OC,6.7,-5.5,-21.7,21.6,13.9,-6.3,·,·
CC(=O)Nc1ccc(NC(=O)C(C)OC(=O)CNS(=O)(=O)/C=C/c2ccc(C)cc2)cc1 (stereo not drawn),-3.4,3.5,24.3,8.1,-5.8,4.3,·,·
COc1cc(N2C(=O)C=CC2=O)ccc1N1C(=O)C=CC1=O,110.9*,51.9*,78.4*,84.5*,-32.2,·,75.5*,111.1*
CCOC(=O)N1CCN(C(=O)C[C@@H]2C[C@@]3(C(=O)OCC)CCC=C3N(Cc3ccc(Cl)cc3Cl)C2=O)CC1,·,25.7*,·,-2.6,·,·,35.1*,-1.9
COc1ccc(/C=C/C(=O)Nc2ccccc2C(=O)O)cc1,-89.3,3.1,-10.0,-50.0,-7.5,-68.8,·,·
CCC[C@H]1CN(c2ccc(Br)cc2)C(=O)[C@@H]1CC(=O)NC,-0.7,-3.0,0.6,-5.9,-4.0,·,·,·
O=C(NCC1CC1)c1csc([C@@H]2O[C@H](CO)[C@H](O)[C@H](O)[C@H]2O)n1,-7.3,-1.5,-9.9,12.8,16.9,·,·,·
Cc1nn(Cc2ccccc2Cl)c(C)c1NC(=O)CCCn1nc([N+](=O)[O-])c(Cl)c1C,13.2,-3.3,-1.3,29.4,-4.6,-3.4,·,·
O=[N+]([O-])c1ccc(S(=O)Cc2ccccc2)c([N+](=O)[O-])c1 (stereo not drawn),96.1*,95.1*,85.5*,93.0*,-19.7,·,100.5*,109.8*
CC(C)(C)NC(=O)C(c1ccc(C#N)cc1)n1c(=O)c(-c2ccco2)nc2ccccc21 (stereo not drawn),·,75.4*,·,-0.8,·,·,77.4*,26.2*
CCC(=O)[C@@H](C)[C@@H](OC(C)=O)[C@H](C)C[C@@H](C)[C@H]1OC(=O)C[C@@]2(O)CC=C(C)C(O2)C(C)=CCCC[C@H](O[C@H]2C[C@@H](OC(N)=O)[C@H](OC(C)=O)[C@@H](C)O2)C=C[C@H](C)C[C@H]1C,·,-1.1,·,3.1,·,·,·,·
CCC(=O)N(CCC(c1ccc(C)cc1)c1ccco1)Cc1ccco1 (stereo not drawn),-5.7,25.5*,-2.2,15.0,-9.3,-16.6,16.8,12.3
C#CCOCCOCCOCCNc1nc(N2CCN(C(=O)CCCCCCCCCCNC(=O)[C@H](CCCCN)n3cc(CCCC(=O)O)nn3)CC2)nc(N2CCN(C(=O)CCCCCCCCCCNC(=O)[C@@H]([C@H](C)O)n3cc(C)nn3)CC2)n1,5.0,36.7*,7.1,-1.6,-14.8,9.5,7.7,2.4
CN1CN=C(NS(=O)(=O)c2ccc([N+](=O)[O-])cc2)NC1,-5.8,-7.6,-18.8,-2.3,1.6,19.9,·,·
Cc1[nH]c(=O)[nH]c(=O)c1S(=O)(=O)N1CCCCC1,2.7,29.2*,8.9,-1.4,-10.6,-15.1,-2.2,15.8*
O=[S@]1Oc2ccccc2-c2ccccc21,12.7,24.5*,-5.9,23.2,5.9,17.4,83.4*,98.8*
COc1cccc(/C=N/NC(=O)c2nnn(-c3nonc3N)c2CN(C)c2ccccc2)c1,4.2,-0.9,1.5,-6.0,-8.4,-0.3,·,·
O=C(C[C@H]1CC[C@H]2[C@@H](COC[C@@H](O)CN2S(=O)(=O)c2ccc(F)cc2)O1)N[C@@H]1CCN(Cc2ccccc2)C1,·,-3.9,·,8.9,·,·,·,·
SMILES,Peg3 promoter,ABHD5-PLIN5 inh,CF NFkB inh,HIF-2a block,KKLEB tox,Mdm2-MdmX inh,ABHD5 PLIN5 conf,HNF4 split-luc
CCNC(=O)C1(C)CCN(C(=O)c2ccccc2F)C1 (stereo not drawn),4.3,-7.7,-1.7,5.8,5.4,·,·,·
CCN(CC)S(=O)(=O)c1ccc(OC)c(NC(=O)C2CC(=O)N(c3ccc(C)cc3)C2)c1 (stereo not drawn),7.6,-0.2,-9.0,10.6,3.3,-3.9,·,·
COc1cc(/C=N/NS(=O)(=O)c2ccc3ccccc3c2)ccc1OCc1ccc(C(=O)O)cc1,-4.8,2.6,1.8,17.9,-6.3,49.8,·,·
CC(C)(C)c1cc(=O)n(-c2ccccc2)[nH]1,-4.1,25.7*,29.3,0.9,-10.8,·,-19.9,-16.8
CC(=O)Nc1cccc(-c2csc(C(O)c3ccc(F)c(F)c3)n2)c1 (stereo not drawn),13.2,1.6,0.0,-1.0,-7.1,·,·,·
COc1cc(C(=O)C(=O)N2CCC(Cc3ccccc3)CC2)cc2ccccc12,·,-9.1,·,2.3,·,·,·,·
COc1cccc(C(=O)/C=C/c2ccc(N3CCCCC3)c([N+](=O)[O-])c2)c1,66.2*,29.0*,24.7,-47.9,-34.3,11.0,86.6*,73.1*
CC(C)(C)NC(=O)C(c1cccc2ccccc12)n1c(=O)c(-c2ccco2)nc2ccccc21 (stereo not drawn),·,67.3*,·,9.2,·,·,68.8*,13.3*
Cc1cccc(C)c1NC(=O)C(c1ccc(-c2ccccc2)cc1)n1c(=O)c(-c2ccco2)nc2ccccc21 (stereo not drawn),·,89.6*,·,-10.5,·,·,95.9*,26.7*
N=c1c(S(=O)(=O)c2ccccc2)cc2c(=O)n3ccccc3nc2n1Cc1ccco1,30.3,25.0*,18.9,17.6,-12.3,26.3,11.3,25.0*
CCC(C)CN1C(=O)CSCC1(C)C(=O)NC(C)C (stereo not drawn),·,4.5,·,5.5,·,·,·,·
Cc1onc(-c2ccccc2)c1C(=O)Nc1sc2c(c1C(N)=O)CCC2,16.4,-5.3,-14.6,3.4,-1.1,20.6,·,·
Nc1nc(Sc2ccc([N+](=O)[O-])cc2[N+](=O)[O-])n[nH]1,9.1,3.0,3.3,13.6,-18.2,3.1,·,·

# Screening results (PubChem)
